# Whole data set: some 33,000 sequences, median “E-score (-0.5 to 0.5)” near -8e-05, cut for the highest 2% near 0.23. The sample as a whole holds a higher share of the highest values than the screen did.
# Molecular target: T1, Nrg2 (UniProt P38082)
# T1 sequence: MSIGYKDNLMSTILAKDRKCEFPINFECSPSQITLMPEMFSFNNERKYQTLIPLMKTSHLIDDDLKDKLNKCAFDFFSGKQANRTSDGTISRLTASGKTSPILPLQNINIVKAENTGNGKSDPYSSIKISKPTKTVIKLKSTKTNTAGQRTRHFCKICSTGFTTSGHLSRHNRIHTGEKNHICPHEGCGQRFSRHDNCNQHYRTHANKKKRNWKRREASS
# Assay: PBM E-score (8-mer binding enrichment) (E-score (-0.5 to 0.5)); higher = stronger / more preferred TF binding
# Conditions: protein concentration: 100 nM; construct: GST-full length
# Summary of the method: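 Detection of bound protein used fluorescent anti-GST, with scans normalised by masliner. The proteins were GST-tagged yeast transcription factors applied at about 100-200 nM to universal all-10-mer Agilent arrays made double-stranded by primer extension. Each ungapped eight-base word, pooled with its reverse complement, was scored with an E-score from the Universal PBM Analysis Suite.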
row,Sequence,PBM E-score
1,GTTGGTCA,0.229
2,TACCCCTA,0.173
3,CGAGCTCG,0.241
4,CAACCCTG,0.252
5,GAAGAACA,0.155
6,GGGCCCAC,0.203
7,CGTCACAC,-0.0186
8,AGTTTGCA,-0.0668
9,CATGGCCG,0.258
10,ACTACAGA,0.131
11,ATTGAGAG,0.0708
12,CATCAATC,-0.0356
13,AGTCAGGA,0.0134
14,ACTTGGCC,-0.0839
15,CAAGGGAA,0.0785
16,GTCCAGTA,-0.0597
17,ACCTGACC,-0.197
18,AATTCGCC,0.167
19,GCTAACAA,-0.0183
20,CCTGATAG,-0.153
21,AGTTTGAC,-0.104
22,ACCAGGGA,0.122
23,TAACTAGA,0.256
24,AGGCTTCC,0.0147
25,CCAAGATA,0.00687

row,Sequence,PBM E-score
1,GTCATTAA,0.25
2,GGATCGCC,0.0218
3,AAGGCCCA,-0.13
4,AGGGGTCC,0.316
5,CATCTTAA,0.251
6,AGGGGTCA,0.128
7,ATGTCGAC,0.254
8,GAAAAGTC,-0.0781
9,ACTCGTTG,-0.109
10,CAAGGGTC,0.376
11,CGAATCAG,0.122
12,ATCAATAC,0.136
13,AGAATGCT,0.108
14,GTTTAATA,0.198
15,AGGGCCCT,0.432
16,ATGTAGTA,0.154
17,AAGGATTC,-0.124
18,CCCTGACG,0.138
19,GACGCTAC,-0.0645
20,CGGGTCCC,-0.125
21,CACACCAA,0.063
22,TACGGATA,0.0194
23,ATGGCCTA,0.00552
24,GGGCCCAA,0.244
25,ATGGGTCC,0.0519

row,Sequence,PBM E-score
1,TCATTAAA,0.35
2,GCCCTTGA,-0.00607
3,CCCTGTCC,0.0104
4,ATCGCATG,0.188
5,CGAACAAA,0.279
6,ATAATAAA,0.224
7,GGGTTTAA,0.0664
8,CGGCGCCG,0.25
9,GCCCCCTA,-0.212
10,CATCATTC,0.0606
11,TATCGGAA,0.0162
12,CCCTGCGC,0.1
13,GCTATTCC,-0.0857
14,CAAATATG,-0.0116
15,CACTGAGC,-0.0828
16,TGAGTCAA,0.0756
17,CTCGATTA,0.251
18,TCCCCTCA,0.235
19,TAGAGATA,0.0396
20,TTGAACAA,-0.0525
21,AATTAGTC,0.107
22,AACTCGGA,0.13
23,CAGAGTCC,0.0801
24,AGCGCGAG,0.0635
25,GCAACAAA,0.176

row,Sequence,PBM E-score
1,TACATACA,0.199
2,AAACCCTG,0.318
3,ATTACAGC,-0.18
4,TAGCAACA,0.135
5,GCAAACCA,0.0737
6,AGTAGGAA,-0.0957
7,ACCCCTAA,0.172
8,GGACATCA,0.0631
9,AGTCAGTC,-0.127
10,AGTAATAC,-0.0266
11,ACGTGGTG,-0.139
12,CGCCCCCA,-0.194
13,TAATAAGA,0.0444
14,ATCCTCAG,0.1
15,CAAGGTCG,0.00137
16,CCAGGGAG,-0.107
17,CAACCGCC,0.0219
18,ACAGTTCG,0.103
19,AAGCAGTA,-0.0813
20,ATGGTGTA,-0.0203
21,AAGTGCGG,0.133
22,ACCTCGCG,0.116
23,CTAGTTGA,0.128
24,AGCCTACG,0.0365
25,TACAAGCA,0.121

row,Sequence,PBM E-score
1,CCGCGAAA,0.0786
2,CGAAATGA,0.127
3,AATAGTTC,0.0571
4,ACGGAAAT,0.244
5,CTGGCCTA,-0.0943
6,TTAGTAAA,0.169
7,CTTATTAA,0.196
8,CGGGTCCA,0.0193
9,ACCATGGG,-0.0447
10,AATTATAC,0.122
11,ACGAATTA,0.1
12,GTTAGTTA,0.0784
13,CACCCTGA,0.201
14,CTGGTGCC,-0.212
15,ATGCGCAT,0.368
16,AGTATATA,0.327
17,CGGAACAC,0.264
18,ACCGACAA,0.0162
19,ACAGGGAG,-0.147
20,CTTGATTC,0.0772
21,ATCGCGAG,0.175
22,CGTCGAAA,0.075
23,AACATAAA,-0.0006
24,AAGAGAAT,0.231
25,AGAGGGAC,-0.0381

row,Sequence,PBM E-score
1,TTAATTAA,0.198
2,AGGGCCCC,0.0359
3,CATTAAAG,0.119
4,AAGGAGAC,-0.156
5,ATGGCCCA,-0.0568
6,CCGCCCAG,-0.0404
7,ACCCTCCC,0.255
8,AAGGGTTC,0.248
9,AGGGTGCA,0.256
10,AGAGGGTC,-0.0416
11,ACAACCAG,0.101
12,CACAAAAA,0.131
13,CTTAACTA,0.0617
14,AGCAGTGA,0.234
15,CACTTCAC,-0.0837
16,GAATTTGC,0.172
17,AATCAACA,0.239
18,AATCTCAA,0.124
19,CTCTCAAC,-0.121
20,CCCCTTGA,0.2
21,CCCCCCGC,-0.359
22,GTACGTCA,-0.102
23,ACTGTATC,-0.0153
24,CTTCGCGC,0.232
25,TGGCATAA,0.144

row,Sequence,PBM E-score
1,AGGGACCC,0.337
2,TACTAATA,0.0648
3,AGATTTGG,-0.144
4,AGTGAATC,0.0226
5,CCGTCCGA,-0.257
6,CGCTTATC,-0.0744
7,AGCGTCGG,-0.0319
8,TCGCGAAA,0.161
9,CCTCGAGG,0.242
10,CCAGGGCC,0.106
11,CCAACCTA,-0.118
12,CCGCGCAG,0.0598
13,ACGTTGAC,-0.00444
14,ATATCGCC,0.0573
15,CATTGACG,-0.0426
16,CAGGGGCC,0.191
17,CAGACGAA,0.252
18,ACCCCTGA,0.297
19,CATGCAAA,0.246
20,AAACCCAA,0.0986
21,ATTATGCA,-0.00258
22,CCCCTGCG,-0.0622
